Results on 107 compounds are retold here after ChEMBL document CHEMBL4513216, “Probing the Open Global Health Chemical Diversity Library for Multistage-Active Starting Points for Next-Generation Antimalarials” (ACS Infect Dis, 2020).

In all, about 65,000 compounds went through this assay and about 2,100 (3.2%) showed an effect of 50% or more. The median lay at about -52%. The entries come from a sample that favours strong results as a whole.

The subject of the assay is Plasmodium falciparum. The assay can be described thus: Screen against P. falciparum Asexual Blood Stage (ABS), at 5uM. It counts as functional, Dd2. As to conditions: tested at 5 uM.
Take `CCNC(=O)NC(=O)CN1CCC(c2cccc(F)c2)C1` (configuration not stated): the INHIBITION amounted to -4.74%. Take `Cc1cc(S(=O)(=O)N2CC[C@@H](O)C2)c(Cl)cc1F`: the INHIBITION is on record as -123%.

For the compound `COc1cc(OC)cc(N2CCC(NCc3cc[nH]n3)C2)c1` (configuration not stated), the INHIBITION is -39.5%. To `Cc1cnc(C(=O)N2CCC3(CCN3Cc3ccc(F)cc3)C2)cn1` (configuration not stated) belongs -60.5%; to `Cn1cc(CN2CCCCC2c2ccc(-c3cccc(Cl)c3)nc2)cn1` (configuration not stated), 55.3%; to `c1ccc(-c2nc(CCNC3CCOC4(CCOCC4)C3)no2)cc1` (configuration not stated), -81.3%. Consider `COc1ccc(NC(=O)c2cccc(CN3CCCC3C)c2)cc1OC` (configuration not stated), for which the INHIBITION amounted to 51.1%. As to `CC(C)c1nc(CN(C)C(=O)c2cn3ccsc3n2)cs1`, the INHIBITION is -43.1%.

`CCc1c(C)sc2ncnc(N3CCN(C4CCOCC4)CC3)c12`: the INHIBITION is reported as 33.7%.

For `O=S(=O)(c1cccs1)N1CC[C@H]2[C@H]1CCN2CC1CC1`, the INHIBITION came out at 57.7%.

Turning to `c1ccc(CC2(CNCc3ncc[nH]3)CCC2)cc1`, the INHIBITION was 45.2%. Consider `Cc1cnc(C(=O)N2CCC3(CC2)CN(c2ccccn2)CCO3)cn1`, for which the INHIBITION is on record as -79.7%. Turning to `CC(C)COCC1CN(Cc2ccc3c(c2)OCO3)Cc2ncn(C)c21` (configuration not stated), the INHIBITION is 38.7%. Consider `COc1cccc(CC2CCCN2Cc2nccn2C)c1` (configuration not stated), for which the INHIBITION came out at 52%.

As for `Cc1csc(N2CCN(C(=O)NCCNc3ncccn3)CC2)n1`, the INHIBITION is -162%. As for `Cc1ccc(C(C)NC(=O)CSCC(N)=O)cc1` (configuration not stated), the INHIBITION is -54.8%. For `Cn1ccc(NC(=O)CN2C[C@@H]3CC[C@H]2CN(Cc2ccccn2)C3)n1`, the INHIBITION was found to be -21.7%. To `CN1CC(=O)N(c2cccc(F)c2)CC12CCN(Cc1nccs1)C2` (configuration not stated) belongs -71.1%; to `Cc1ccc2c(c1)C(NC1CCN(C)CC1)CCCO2` (configuration not stated), 66.8%.

With `Nc1nc2cn(C3CCCC3)c(=O)c-2c[nH]1`, the INHIBITION was found to be 69.9%. To `COC(=O)CC1CCCCN1CC(=O)Nc1ccc(F)cc1Cl` (configuration not stated) belongs -174%.

For `Cc1cc(C)c(CNC(=O)NCCC2CCCO2)c(=O)[nH]1` (configuration not stated), the INHIBITION is 20.5%. With `CCOc1c(Cl)cccc1NCc1cc(C)on1`, the INHIBITION is -51.8%. As to `COCCNC(=O)c1ccc2c(=O)n3c(nc2c1)CCCC3`, the INHIBITION is reported as -68%. With `CNC(=O)c1cn[nH]c1C1(C)CCCN(Cc2ccccc2OC)C1` (configuration not stated), the INHIBITION was 31.1%.

As to `Cc1nnsc1CN1C[C@H]2CC[C@@H](C1)N(Cc1ccccc1)C2`, the INHIBITION was found to be -69.4%. The same measure for `CC1=C[C@@H](CC#N)[C@H](C(C)C)C[C@H]1CC(=O)N1CCN(C)CC1`: 44.5%; for `Cc1cnn(CC2CCCN2C(=O)c2ccc(OC(C)C)nc2)c1` (configuration not stated): -94.7%; for `O=C(c1cscn1)N1CCC2(CCCN(CCOc3ccccc3)C2)C1` (configuration not stated): 53.5%. In the case of `CN(Cc1n[nH]c2c1CCC2)c1nc(C2CCCC2)nc2c1CNC2`, the INHIBITION is reported as 2.51%. For the compound `N#CCCCS(=O)(=O)NC1(c2cccc(Br)c2)CC1`, the INHIBITION was -148%.

Regarding `Cc1nn(C)c(N2CCOCC2)c1CNC1CCc2cc(F)ccc21` (configuration not stated), the INHIBITION was 40.1%. On to `COc1cc(C(=O)NCC2CC2)nc2c(C)cc(F)cc12`, for which the INHIBITION is listed as -103%.

Consider `NC(=O)CN1CCC(NC(=O)COc2ccc(Cl)c(Cl)c2)CC1`, for which the INHIBITION was -138%. The same measure for `Cc1noc(C)c1CN1Cc2cnn(C)c2C(COCC2CC2)C1` (configuration not stated): -81.3%; for `COCCNc1ncnc2c1CCN(C(=O)CC1CCC(=O)N1)CC2` (configuration not stated): -36%; for `Cc1ccc(-c2nnc(CN3CCCC(Cn4cncn4)C3)o2)cc1` (configuration not stated): -182%.

Regarding `CS(=O)(=O)NCC1CCCCN1Cc1ccccc1C#N` (configuration not stated), the INHIBITION turned out to be -34.1%.

For `Fc1ccc(NC2CCCN(Cc3ccncc3)C2)cc1` (configuration not stated), the INHIBITION is recorded as -65.4%. Regarding `CCC(C)(COc1ncccc1Cl)NCC(=O)NC1CCCCC1` (configuration not stated), the INHIBITION is reported as -85.6%. Take `CCC(c1ccc(F)cc1F)N1CCN(CCO)CC1` (configuration not stated): the INHIBITION is on record as 34.1%. For the compound `CN(C)C(=O)CNC(=O)c1ccc2ccc(N(C)CC3CC3)n2c1`, the INHIBITION is reported as -73.5%.

Regarding `c1ccc(Oc2ccc(OC34CCCN(CC3)C4)cc2)cc1` (configuration not stated), the INHIBITION is 40.7%. For the compound `O=C([C@H]1CCCN1)N1CC2(CCNCC2)c2cc(Cl)ccc21`, the INHIBITION is on record as 60.3%. On to `CC(C)(C)c1nc(CN2CCC(c3nc4cc(Cl)ccc4o3)CC2)no1`, for which the INHIBITION is given as -67.9%.

Consider `Cc1cnn(CCCOc2ccc3c(c2)OCO3)c1`, for which the INHIBITION is given as -30.8%. `CC1CCN(S(=O)(=O)c2cccnc2)c2ccccc2S1` (configuration not stated): the INHIBITION worked out at 55%. The same measure for `COc1cccc(CCC(=O)N2CCCC(c3nncn3C)C2)c1` (configuration not stated): -9.28%.

Take `Cc1ccc(C(=O)N2CCC(O)(CN3CCc4ccccc4C3)C2)s1` (configuration not stated): the INHIBITION is recorded as -64.4%. Take `NCc1ccc(OC(F)F)cc1OC(F)F`: the INHIBITION is -38.5%.

For `CCOCC1CCN(C(=O)Nc2ccc3c(c2)CCCO3)C1` (configuration not stated), the INHIBITION was -50.7%. The same measure for `Cc1nc(C2CN(Cc3scnc3C)CCO2)cc(N(C)C)n1` (configuration not stated): -79.5%; for `Cc1ccc2c(c1)C(NCc1nccn1Cc1ccccc1)CCCO2` (configuration not stated): 35.8%.

On to `O=C1CCCN1CC1CN(CC2CCOCC2)Cc2nccn2C1` (configuration not stated), for which the INHIBITION was -87%. To `COCCN1CCC2(CC1)CC(NC(=O)CC1CC1)c1ccccc1O2` (configuration not stated) belongs -92.9%. In the case of `Cc1nc(CN2CCN(C(=O)C(C(C)C)n3cncn3)CC2)cs1` (configuration not stated), the INHIBITION came out at -61.1%.

Take `Cc1ccc(CNC2CCCc3c2cnn3Cc2ccccc2)s1` (configuration not stated): the INHIBITION is given as 16.3%. The same measure for `CCNC(=O)NC(=O)C(C)N(C)CCOc1ccccc1C` (configuration not stated): -80.5%; for `COc1cc(C)sc1C(=O)NCCNc1ccccc1`: 18.7%; for `CC1CN(Cc2nc(Cc3ccccc3F)no2)CCN1C` (configuration not stated): -114%. To `Fc1ccc(CN2C[C@@H]3OCCN(CCN4CCCC4)[C@@H]3C2)cc1` belongs -70.3%; to `COc1cccnc1-c1ccc(F)c2c1OC(CN)C2` (configuration not stated), 59.3%.

Take `COc1ccccc1C(C)N(C)Cc1nc2c(cnn2C)c(=O)[nH]1` (configuration not stated): the INHIBITION is listed as -62.4%.

In the case of `COc1ccc2ccccc2c1CNCC1CCS(=O)(=O)C1` (configuration not stated), the INHIBITION was 67.4%. On to `CCn1nccc1CNC(=O)Cn1cc2c(n1)c(C)nn2C(C)C`, for which the INHIBITION was -127%. In the case of `Cn1nccc1-c1nc2c(cc1C(=O)O)CCN(C(=O)C1CC1)CC2`, the INHIBITION is listed as -73.9%. On to `Cn1ccnc1CN1CCC2(CC1)CN(c1ccccn1)CCO2`, for which the INHIBITION was -254%. As to `COc1ccc(OC)c(CN2CCC(c3cc(O)nc(C)n3)C2)c1` (configuration not stated), the INHIBITION is recorded as -1.68%. Take `c1cncc(N2CCCn3nnc(CN4CCCCC4)c3C2)c1`: the INHIBITION came to -88.4%.

On to `Cc1cc(CN2CCCC2Cn2cccn2)no1` (configuration not stated), for which the INHIBITION is recorded as -13.9%.

In the case of `c1nc(N2CCOCC2)ncc1-c1cncn1CCCN1CCCCC1`, the INHIBITION is listed as -102%. For `CC(C)CN1CCN(C(=O)CCn2cccn2)CC1`, the INHIBITION came out at 67.8%.

As for `Clc1cccnc1N1CCC(C2CCN(Cc3cccnc3)CC2)C1` (configuration not stated), the INHIBITION is recorded as -49.5%. To `COc1ccc(Cl)cc1CCNC(=O)N(C)CC1CCOC1` (configuration not stated) belongs -102%; to `CN(CCOCC(F)(F)F)CC1CCN(CCO)CC1`, 19.4%; to `Cn1ccnc1CN1CCC2(CC(=O)N(c3ccsc3)C2)C1` (configuration not stated), -95.1%. As to `Cc1cccc(CN2C[C@@H]3CCCO[C@@H]3[C@H](Nc3ccccn3)C2)n1`, the INHIBITION stood at 55.6%.

As for `COc1ccc(F)c(CN2CC(=O)N(c3ccccc3C)CC2C)c1` (configuration not stated), the INHIBITION was 9.59%. Consider `CCN1CCO[C@@H]2CN(S(=O)(=O)c3cccs3)CC[C@@H]2C1`, for which the INHIBITION is 40.2%. Take `O=C(O)c1cn(CC2CCCN(c3nccc4occc34)C2)nn1` (configuration not stated): the INHIBITION was -30.1%.

Take `Cc1cc(=O)n2nc(Oc3cccc(C(N)=O)c3)sc2n1`: the INHIBITION is reported as -166%. On to `Cc1nc(C)n(CC2CCCCN2Cc2nc(-c3ccoc3)no2)n1` (configuration not stated), for which the INHIBITION is -49.9%. Turning to `COc1ccc(CN2CCCC3(CCN(c4ccsc4)C3=O)C2)cc1` (configuration not stated), the INHIBITION worked out at 62.3%. The same measure for `O=C(N1CCSCC1)C1(O)Cc2ccccc2C1`: -41.2%. Take `OC[C@H]1CN(Cc2c(Cl)cncc2Cl)C[C@H]1CN1CCCCCC1`: the INHIBITION is recorded as 12.6%.

As for `COCC1COCCC12CCN(S(=O)(=O)c1ccc(C)cc1)CC2` (configuration not stated), the INHIBITION is reported as -71.5%. As for `CCCC1CCCN(C(=O)Nc2ccc(F)c(C(N)=O)c2)CC1` (configuration not stated), the INHIBITION is given as -46%. As to `CCn1nc(C)c(CN(Cc2ccccn2)Cc2ccccc2Cl)c1C`, the INHIBITION is -33.9%. `CCOC(=O)CN(C)Cc1cnc(C)s1`: the INHIBITION was -142%. To `O=C1CC[C@H]2[C@H](CCN2C(=O)C2CCOC2)N1Cc1ccncc1` (some centres not stated) belongs -87.6%; to `c1cc(CN2CCCC3(COCCN(Cc4c[nH]nn4)C3)C2)cs1` (configuration not stated), 27.7%. With `CCCc1nc(CNCC2CCCN2c2cccnn2)cs1` (configuration not stated), the INHIBITION was found to be 37.5%. Regarding `CN1CCC(NCC2(O)CCCN(Cc3ccccc3F)C2=O)CC1` (configuration not stated), the INHIBITION turned out to be 7.93%. Take `CC(=O)N1CC2(CCN(Cc3ccc(Cl)cc3)C2)Cc2ccccc21` (configuration not stated): the INHIBITION was 9.12%. Consider `Cc1cc(-c2nccs2)nc(C2CCN(Cc3ccc(F)cc3)CC2)n1`, for which the INHIBITION is reported as 62.9%. As for `CC(C)c1nnsc1CNC(=O)C1CCCN(C(=O)N(C)C)C1` (configuration not stated), the INHIBITION is reported as -18.2%. `COc1ccccc1-c1ncc(CN2C[C@H](O)[C@@H](N3CCCC3)C2)s1`: the INHIBITION is 16.5%.

Regarding `CCN(C(=O)CN1CCCC1c1ccc(OC)cc1)c1ccccc1` (configuration not stated), the INHIBITION is 18.8%. Regarding `CN(Cc1ccc(F)cc1)S(=O)(=O)N1CCOCC1`, the INHIBITION is reported as -118%. Regarding `COCCN1CCC2(CC1)CC(NCc1cncn1C)c1ccccc12` (configuration not stated), the INHIBITION is given as -18.1%. On to `O=C(NCC1(Sc2ccccc2)CC1)c1ccc(=O)[nH]n1`, for which the INHIBITION was determined as -22.5%. For the compound `COc1nccc(N2CC[C@@H](N3CCN(C)CC3)[C@H](O)C2)c1C#N`, the INHIBITION is given as -50.4%.

With `COCCNC(=O)c1sccc1N(C)S(=O)(=O)c1ccc(Cl)cc1`, the INHIBITION is listed as -88.8%. For `Cc1cc(O)ncc1NS(=O)(=O)c1cccc(F)c1F`, the INHIBITION stood at -123%. Consider `CCCC(C)NC1CCN(c2ccc(-n3ccnc3C)cc2)CC1` (configuration not stated), for which the INHIBITION was 52.3%. For `CN(Cc1cccnc1)C1CCCN(Cc2noc(C3CC3)n2)C1` (configuration not stated), the INHIBITION worked out at 52.6%. The same measure for `Cc1cnn(C2CN(Cc3nnc(-c4ccccc4Cl)o3)C2)c1`: 11.9%.
